# Key:
# Settings in all cases: concentration: 1 μM, replicates: in singlicate; n = 1
# TRKC = tested on: T1, TRKC
# T1 construct: gene NTRK3
# TRPM6 = tested on: TRPM6
# TSSK1B = tested on: TSSK1B
# TSSK3 = tested on: TSSK3
# TTK = tested on: TTK
# TXK = tested on: TXK
# [1] = tested on: TYK2(JH1domain-catalytic)
# [2] = tested on: TYK2(JH2domain-pseudokinase)
# TYRO3 = tested on: TYRO3
# ULK1 = tested on: ULK1
# 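Also: KINOMEscan kinase panel screen.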
Structure (SMILES),%Inh (TRKC) [%],%Inh (TRPM6) [%],%Inh (TSSK1B) [%],%Inh (TSSK3) [%],%Inh (TTK) [%],%Inh (TXK) [%],%Inh [1] [%],%Inh [2] [%],%Inh (TYRO3) [%],%Inh (ULK1) [%]
COc1ccc(-c2oc3ncnc(N)c3c2-c2ccc(OC)cc2)cc1 [SB-589132],71,0,19,22,31,11,53,98.9,0,9
FC(F)(F)c1cc(Nc2nccc(-c3c(-c4ccc(Cl)cc4)nn4ncccc34)n2)ccc1Cl [GW829351],0,0,0,0,0,0,6,0,0,0
Cl.Cl.c1ccc(-c2cc3ccncc3cc2OC2CCNCC2)cc1 [GSK1122999],0,15,0,47,0,4,24,79,7,12
O=c1cc(N2CCOCC2)nc2n(Cc3cccc(Cl)c3)ccn12 [GSK2296823],0,11,0,3,9,18,14,7,9,16
CN1c2ccc(-c3ccc(C(=O)NCCO)cc3)cc2-c2[nH]ncc2S1(=O)=O,0,2,0,0,10,0,51,89,25,0
